PABP1 MLLE inh: blocks PAM2 peptide binding to the PABP1 MLLE domain. AID 588489. 360,000 tested, 0.36% active. GST-MLLE / FITC-PAM2 fluorescence polarization. inhibition, % at 20 µM. P11940; in the data active = inhibition above about 35%, passing the limit was not always enough
eIF4H FP inh: inhibitors of RNA binding by human eIF4H; eIF4H fluorescence polarization binding assay; inhibition, % at 35 µM; 290,000 tested, 0.94% active; AID 2012;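 note: calls also rest on retests at 20 µM and on dose response follow-up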
PHOSPHO1 block: PHOSPHO1 (human) inhibition; recombinant PHOSPHO1, absorbance phosphatase assay; inhibition, % at 13.3 µM; 290,000 tested, 1.1% active; in the data active = inhibition above about 60%
Target sequence (Q8TCT1 whole entry, looked up): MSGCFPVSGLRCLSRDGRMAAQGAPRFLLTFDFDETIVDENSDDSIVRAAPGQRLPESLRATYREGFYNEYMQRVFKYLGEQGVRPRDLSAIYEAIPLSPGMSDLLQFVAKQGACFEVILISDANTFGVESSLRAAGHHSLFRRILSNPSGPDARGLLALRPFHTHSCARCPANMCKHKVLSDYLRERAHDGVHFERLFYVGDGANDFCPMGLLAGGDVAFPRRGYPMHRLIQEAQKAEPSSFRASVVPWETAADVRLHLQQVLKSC
Efa HMGR inh: E. faecalis class II HMG-CoA reductase inhibition; purified E. faecalis HMGR, NADPH absorbance 340 nm kinetic; inhibition, % at 10 µM; 190,000 tested, 0.41% active;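 active = inhibition above a set limit, the median over all tested compounds plus 3 SD, cut at about 9.5% in these data; inconclusive = no clear call, values can overlap the other calls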;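 note: enzyme runs in reverse so mevalonate oxidation gives rising NADPH absorbance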
PABP FP inh: blocks human PABP binding to poly(A) RNA; 290,000 tested, 1% active; fluorescence polarization; P11940; calls only at 35 µM;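 note: calls also rest on retests at 20 µM and on dose response follow-up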
Each line names hits and unclear results; the compound was inactive in the other large screens. This is a sample that favours compounds with a hit; in the whole collection about 2.4% have one here. Unless noted, the rule behind the calls is not given here.

CSc1nsc(SCC(=O)NCc2ccc(C)cc2)n1	none (no result: PHOSPHO1 block, Efa HMGR inh)
NS(=O)(=O)c1cccc(NC(=O)CSc2n[nH]c(-c3ccccc3Br)n2)c1	none (no result: eIF4H FP inh, PHOSPHO1 block, Efa HMGR inh, PABP FP inh)
CCCC(=O)N(c1ccc2oc(=O)sc2c1)S(=O)(=O)c1cccs1	PHOSPHO1 block 95
C[C@@H]1CN([C@H](C)CO)S(=O)(=O)c2ccc(Br)cc2O[C@H]1CN(C)C(=O)Nc1ccccc1	none (no result: eIF4H FP inh, PHOSPHO1 block, Efa HMGR inh, PABP FP inh)
CC(C)CCNC(=O)c1onc(CSc2nc3ccccc3[nH]2)c1C(=O)NCCC(C)C	none (no result: Efa HMGR inh)
CC1CC(C)CN(CC(=O)N2CCc3[nH]c4ccccc4c3C2)C1 (stereo not given)	eIF4H FP inh 125.9, PABP FP inh active
Cc1cc(C)n(CC(=O)NNC(=O)COc2ccc(Br)cc2F)n1	PABP1 MLLE inh 101 (no result: eIF4H FP inh, PHOSPHO1 block, Efa HMGR inh, PABP FP inh)
CCOC(=O)C1=C(N)n2c(s/c(=C\c3ccco3)c2=O)=C(C(=O)OCC)C1c1ccco1 (stereo not given)	eIF4H FP inh 97, PABP FP inh active
Nc1c(-c2ccccc2)nc(Cl)nc1-c1ccccc1	none
CCN(C(=O)CSc1nc2ccccc2c(=O)n1-c1ccc(C)cc1)C1CCS(=O)(=O)C1 (stereo not given)	none
Cc1cc2nnc(SCC(=O)N(C)C3CCS(=O)(=O)C3)n2c2ccccc12 (stereo not given)	none
COC(=O)c1sc(=S)n(-c2ccccc2OC)c1N	none
CCCCC[C@H](O)/C=C/[C@H]1C=CC(=O)[C@@H]1C/C=C\CCCC(=O)O	PABP FP inh active (no result: PABP1 MLLE inh)
N#CC(C#N)=Cc1cc2ccccc2nc1N1CCOCC1	Efa HMGR inh 14
COc1ccccc1NC(=O)CSc1nc(N)c(C#N)cc1C#N	eIF4H FP inh 87
Cn1c(CCN2CCOCC2)nc2cc(NC(=O)c3cccs3)ccc21	PHOSPHO1 block 64
CCOC(=O)c1sc(NC(=O)Cc2ccc(C)cc2)nc1C	PHOSPHO1 block 62
CCCCCC(O)C=CC1C(O)CC(O)C1CC=CCCCC(=O)O (stereo not given)	none (no result: eIF4H FP inh, PHOSPHO1 block, Efa HMGR inh, PABP FP inh)
S=c1[nH]nc(CSc2nc3ccccc3s2)o1	PHOSPHO1 block 105
Cc1cccc(S(=O)(=O)C(C#N)c2nc3ccccc3nc2N2CCOCC2)c1 (stereo not given)	eIF4H FP inh inconclusive, PHOSPHO1 block 78, PABP FP inh inconclusive
Cc1cc(C)cc(NC(=O)COC(=O)c2cc(=O)[nH]c(=O)[nH]2)c1	none
O=c1[nH]c2cc3c(cc2cc1CN(Cc1ccccc1)Cc1nnnn1Cc1ccco1)OCCO3	none
CCn1c(COc2cccc(C)c2)nnc1SCC(=O)CC(=O)Nc1ccccc1OC	PHOSPHO1 block 93
COc1ccc(NC(=O)CC2Sc3ncnn3C2=O)cc1 (stereo not given)	PABP1 MLLE inh 43.1
CC1CCN(CCc2nc3cc(NC(=O)COc4ccc(Cl)cc4)ccc3n2C)CC1	none (no result: Efa HMGR inh)
COCCCNC1=C(C#N)C(=O)NC(c2cccs2)S1 (stereo not given)	none (no result: eIF4H FP inh, PHOSPHO1 block, Efa HMGR inh, PABP FP inh)
N#CC1=C2SCN(Cc3ccccc3)CN2C(=O)CC1c1cccs1 (stereo not given)	PHOSPHO1 block 67.5
O=C(O)c1cc(-c2ccccc2)n(-c2ccccc2C(=O)O)n1	Efa HMGR inh 9.6
Cn1c(-c2sc3ccccc3c2Cl)n[nH]c1=S	PHOSPHO1 block 94
COc1cccc(/C=C2\SC(=O)N(CC(=O)NC3CCS(=O)(=O)C3)C2=O)c1 (stereo not given)	none (no result: Efa HMGR inh)
CC1=NN2C(=N)/C(=C\c3cc(C)n(-c4ccccc4)c3C)C(=O)N=C2S1	none
CC1(OC(=O)c2cccs2)C(=O)C=C2C=C3CCCN3C=C2C1=O (stereo not given)	eIF4H FP inh 95, PABP FP inh active (no result: Efa HMGR inh)
CCOc1ccc(-n2c(SCc3cc(=O)oc4cc(C)ccc34)nnc2-c2cccnc2)cc1	none
COc1ccc(-n2c(C)cc(/C=C3\SC(=S)N(Cc4ccco4)C3=O)c2C)cc1	none
Cc1ccc(C)c(N2N=C(C(=O)OCC(=O)N(C)c3ccccc3)CCC2=O)c1	none (no result: eIF4H FP inh, PHOSPHO1 block, Efa HMGR inh, PABP FP inh)
COc1ccc(-n2c(-c3ccc(Br)cc3)c[n+]3c2CCC3)cc1	none
CN(Cc1ccccc1)S(=O)(=O)c1ccc(NC(=S)NC(=O)C(C)(C)C)cc1	PABP1 MLLE inh 36
O=C(CSc1nc2ccccc2nc1SCC(=O)N1CCOCC1)N1CCOCC1	none
CN1CCN(C(=O)/C=C/c2c(F)cccc2Cl)CC1	none (no result: Efa HMGR inh)
CCOc1ccccc1NC(=O)Nc1ccc(OC)nc1	PABP1 MLLE inh 48, PABP FP inh active (no result: Efa HMGR inh)
O=C(COC(=O)CCc1c[nH]c(=O)[nH]1)Nc1ccccc1	PABP1 MLLE inh 53
O=C(NCC(=O)N(Cc1cccs1)C(C(=O)NC1CCCCC1)c1ccncc1)c1ccco1 (stereo not given)	Efa HMGR inh 11
COc1cc(OC)c(C2CC(=O)N3CN(c4ccccc4C)CSC3=C2C#N)cc1OC (stereo not given)	none (no result: PABP1 MLLE inh)
COC(=O)CCCC1=CC2=C(c3ccccc3)C(=O)C(C)(OC(=O)C3CCCC3)C(=O)C2=CN1CCN1CCOCC1 (stereo not given)	PABP1 MLLE inh 40 (no result: Efa HMGR inh)
N#CCCn1c(SCC(=O)N2CCN(S(=O)(=O)c3ccccc3)CC2)nc2ccccc21	PHOSPHO1 block 86
Cc1ccccc1N1CCN(CC(=O)Nc2ccccc2C(=O)NC2CC2)CC1	none (no result: eIF4H FP inh, PHOSPHO1 block, Efa HMGR inh, PABP FP inh)
O=C1NC(=S)N/C1=C/c1cc([N+](=O)[O-])ccc1O	PHOSPHO1 block 82
COc1ccc2c(COC(=O)CCS(=O)(=O)c3ccccc3)cc(=O)oc2c1	none
c1ccc(-c2nc3nonc3nc2-c2ccccc2)cc1	PHOSPHO1 block 67
CC1=C([N+](=O)[O-])C(c2ccccc2Cl)NC(=O)N1C (stereo not given)	PHOSPHO1 block 60 (no result: Efa HMGR inh)
O=C(CN1C(=O)NC2(CCCC2)C1=O)N1CCN(S(=O)(=O)c2ccccc2[N+](=O)[O-])CC1	none (no result: eIF4H FP inh, PHOSPHO1 block, Efa HMGR inh, PABP FP inh)
CC(=O)c1ccc(OC(C)C)c(Cc2c(O)nc(N)[nH]c2=O)c1	eIF4H FP inh 0.7, PABP FP inh active
CC1=C(C(=O)N(C)C)CC(CC(=O)NCc2cccc3ccccc23)C(=O)N1CCCN1CCCC1=O (stereo not given)	none (no result: eIF4H FP inh, PHOSPHO1 block, Efa HMGR inh, PABP FP inh)
Cc1cc(O)cc(O)c1/C=N/NC(=O)c1ccc2c(c1)OCCO2	PABP1 MLLE inh 49.1 (no result: eIF4H FP inh, PHOSPHO1 block, Efa HMGR inh, PABP FP inh)
CCCc1nc2c(=O)n(C)c(=O)[nH]c2n1C	eIF4H FP inh 53, PABP FP inh active
COc1ccc(-c2nnc(SCc3csc(N)n3)n2C)cc1	PHOSPHO1 block 73.4
O=C1CC(NS(=O)(=O)c2ccc(F)cc2)CN1c1ccc2c(c1)OCCO2 (stereo not given)	none (no result: eIF4H FP inh, PHOSPHO1 block, Efa HMGR inh, PABP FP inh)
CC1=NN(c2ccc(Cl)cc2)C(=O)C1	none
N#CC1=C2SCN(Cc3ccccc3)CN2C(=O)CC1c1ccc2c(c1)OCO2 (stereo not given)	PHOSPHO1 block 63.2
COc1cc(CN(C)C(=O)C2CCN(S(=O)(=O)c3cccs3)CC2)ccc1OC(F)F	none (no result: eIF4H FP inh, PHOSPHO1 block, Efa HMGR inh, PABP FP inh)
CCOC(=O)c1ccc(NS(=O)(=O)c2ccc3[nH]c(=O)[nH]c3c2)cc1	PHOSPHO1 block 63.2
CCCc1nnc(NC(=O)CN2C(=O)c3ccccc3C2=O)s1	PHOSPHO1 block 86

Bioassay records deposited in PubChem BioAssay by several laboratories.
